Results: article PMC7862700, “An all-to-all approach to the identification of sequence-specific readers for epigenetic DNA modifications on cytosine”

Tests used:
Test in all cases: DAPPL (digital affinity profiling via proximity ligation, sequencing); 10 mM Tris-HCl pH 7.5, 50 mM NaCl, 1 mM DTT, 4% glycerol, room temperature, 30 min; GST-TFs on glutathione beads, 16-mer random dsDNA library, 0.1% formaldehyde crosslink after washing; high values mean tight binding
[1] = target: T1, FLI1 (Homo sapiens, UniProt Q01543 1-452); conditions: protein: recombinant; tags: N-terminal GST; dsDNA, one strand shown
T1 sequence: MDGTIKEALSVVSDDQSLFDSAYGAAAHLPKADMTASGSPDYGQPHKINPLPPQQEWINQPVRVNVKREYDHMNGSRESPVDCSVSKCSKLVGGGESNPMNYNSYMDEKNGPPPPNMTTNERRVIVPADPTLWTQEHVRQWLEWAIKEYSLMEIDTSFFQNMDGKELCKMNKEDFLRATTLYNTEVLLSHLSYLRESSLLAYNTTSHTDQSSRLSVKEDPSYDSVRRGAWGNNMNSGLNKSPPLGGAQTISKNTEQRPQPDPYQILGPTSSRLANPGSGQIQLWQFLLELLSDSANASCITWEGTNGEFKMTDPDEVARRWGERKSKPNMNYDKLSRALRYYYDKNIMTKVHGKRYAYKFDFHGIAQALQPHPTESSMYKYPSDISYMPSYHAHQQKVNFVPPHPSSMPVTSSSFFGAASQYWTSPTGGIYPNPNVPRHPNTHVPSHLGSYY
Summary of the method: (§1)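 Human transcription factors fused to GST were expressed in yeast, captured on glutathione beads, given DNA barcodes and pooled with a GST-only negative control. Pools were incubated with 200 nmole of a 16-mer random double-stranded DNA library in Tris/NaCl/DTT/glycerol buffer at room temperature for 30 min. They were then washed, crosslinked with 0.1% formaldehyde, proximity-ligated (BsaI/T4 ligase, 1 h, 37 °C), PCR-amplified and sequenced on an Illumina NextSeq500. Binding signal is each 6-mer's read frequency for a factor divided by its frequency for the GST control.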

[2] = target: T2, ELK1 (Homo sapiens, UniProt P19419 1-428); conditions: protein: recombinant; tags: N-terminal GST; dsDNA, one strand shown
T2 sequence: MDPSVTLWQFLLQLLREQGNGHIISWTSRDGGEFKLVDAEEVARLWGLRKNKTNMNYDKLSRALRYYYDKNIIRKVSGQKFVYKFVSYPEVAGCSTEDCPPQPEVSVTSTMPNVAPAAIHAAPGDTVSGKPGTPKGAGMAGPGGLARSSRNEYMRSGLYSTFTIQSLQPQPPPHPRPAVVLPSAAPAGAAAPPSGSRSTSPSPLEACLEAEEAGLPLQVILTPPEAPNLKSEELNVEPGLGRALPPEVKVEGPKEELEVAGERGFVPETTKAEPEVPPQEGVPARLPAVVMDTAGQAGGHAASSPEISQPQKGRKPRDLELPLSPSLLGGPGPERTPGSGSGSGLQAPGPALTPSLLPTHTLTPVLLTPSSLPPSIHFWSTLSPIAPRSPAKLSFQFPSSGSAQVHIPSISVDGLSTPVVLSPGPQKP
Summary of the method: as §1

[3] = target: T3, GABPA (Homo sapiens, UniProt Q06546 1-454); conditions: protein: recombinant; tags: N-terminal GST; dsDNA, one strand shown
T3 sequence: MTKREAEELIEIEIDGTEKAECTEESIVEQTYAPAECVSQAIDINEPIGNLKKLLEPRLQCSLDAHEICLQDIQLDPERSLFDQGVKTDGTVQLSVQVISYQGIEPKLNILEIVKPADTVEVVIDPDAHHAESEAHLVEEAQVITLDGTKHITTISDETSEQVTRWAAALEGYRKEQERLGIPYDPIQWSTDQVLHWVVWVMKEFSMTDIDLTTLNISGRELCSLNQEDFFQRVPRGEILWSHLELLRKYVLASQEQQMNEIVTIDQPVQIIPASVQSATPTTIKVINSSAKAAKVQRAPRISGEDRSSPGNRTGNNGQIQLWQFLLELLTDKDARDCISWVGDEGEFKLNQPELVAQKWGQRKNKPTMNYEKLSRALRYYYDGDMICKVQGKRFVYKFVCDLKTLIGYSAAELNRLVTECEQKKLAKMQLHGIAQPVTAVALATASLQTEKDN
Summary of the method: as §1

[4] = target: T4, ERG (Homo sapiens, UniProt P11308 1-479); conditions: protein: recombinant; tags: N-terminal GST; dsDNA, one strand shown
T4 sequence: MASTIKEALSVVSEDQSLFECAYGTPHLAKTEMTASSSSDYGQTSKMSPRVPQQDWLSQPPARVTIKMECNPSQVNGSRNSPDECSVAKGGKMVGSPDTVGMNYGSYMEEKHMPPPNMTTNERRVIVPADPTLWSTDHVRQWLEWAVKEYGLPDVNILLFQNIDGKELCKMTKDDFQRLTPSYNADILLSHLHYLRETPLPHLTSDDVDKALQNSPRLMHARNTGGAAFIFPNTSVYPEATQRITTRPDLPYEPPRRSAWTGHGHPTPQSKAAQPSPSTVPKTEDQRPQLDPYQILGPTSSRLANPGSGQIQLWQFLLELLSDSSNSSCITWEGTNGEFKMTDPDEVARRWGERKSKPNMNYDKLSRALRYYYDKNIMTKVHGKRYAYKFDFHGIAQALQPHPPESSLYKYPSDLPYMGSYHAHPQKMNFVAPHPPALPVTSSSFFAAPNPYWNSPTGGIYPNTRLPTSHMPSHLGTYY
Summary of the method: as §1

[5] = target: ELF1 (Homo sapiens, UniProt P32519 1-619); conditions: protein: recombinant; tags: N-terminal GST; dsDNA, one strand shown
Summary of the method: as §1

[6] = target: T5, EHF (Homo sapiens, UniProt Q9NZC4 1-300); conditions: protein: recombinant; tags: N-terminal GST; dsDNA, one strand shown
T5 sequence: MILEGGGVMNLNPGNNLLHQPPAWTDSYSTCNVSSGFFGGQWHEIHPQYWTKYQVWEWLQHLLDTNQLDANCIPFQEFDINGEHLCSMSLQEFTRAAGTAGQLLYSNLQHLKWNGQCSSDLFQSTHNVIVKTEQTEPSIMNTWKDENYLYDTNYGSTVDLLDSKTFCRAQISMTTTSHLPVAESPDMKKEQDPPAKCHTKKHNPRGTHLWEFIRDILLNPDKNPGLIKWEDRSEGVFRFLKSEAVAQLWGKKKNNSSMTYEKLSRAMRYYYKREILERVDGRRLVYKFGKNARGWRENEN
Summary of the method: as §1

[7] = target: SPI1 (Homo sapiens, UniProt P17947 1-270); conditions: protein: recombinant; tags: N-terminal GST; dsDNA, one strand shown
Summary of the method: as §1

[8] = target: SPIB (Homo sapiens, UniProt Q01892 1-262); conditions: protein: recombinant; tags: N-terminal GST; dsDNA, one strand shown
Summary of the method: as §1

[9] = target: T6, ELK3 (Homo sapiens, UniProt P41970 1-407); conditions: protein: recombinant; tags: N-terminal GST; dsDNA, one strand shown
T6 sequence: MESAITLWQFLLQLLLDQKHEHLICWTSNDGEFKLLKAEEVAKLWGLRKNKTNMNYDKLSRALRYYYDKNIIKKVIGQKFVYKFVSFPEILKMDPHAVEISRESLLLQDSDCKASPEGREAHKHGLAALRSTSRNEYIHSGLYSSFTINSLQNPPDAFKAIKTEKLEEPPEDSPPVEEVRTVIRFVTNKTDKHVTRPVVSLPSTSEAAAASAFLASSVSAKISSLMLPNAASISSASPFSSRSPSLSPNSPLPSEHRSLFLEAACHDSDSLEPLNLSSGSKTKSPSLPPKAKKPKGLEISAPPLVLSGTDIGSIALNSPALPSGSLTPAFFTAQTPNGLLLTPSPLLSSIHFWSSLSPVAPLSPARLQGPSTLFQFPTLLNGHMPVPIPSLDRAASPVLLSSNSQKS
Summary of the method: as §1

[10] = target: T7, FEV (Homo sapiens, UniProt Q99581 1-238); conditions: protein: recombinant; tags: N-terminal GST; dsDNA, one strand shown
T7 sequence: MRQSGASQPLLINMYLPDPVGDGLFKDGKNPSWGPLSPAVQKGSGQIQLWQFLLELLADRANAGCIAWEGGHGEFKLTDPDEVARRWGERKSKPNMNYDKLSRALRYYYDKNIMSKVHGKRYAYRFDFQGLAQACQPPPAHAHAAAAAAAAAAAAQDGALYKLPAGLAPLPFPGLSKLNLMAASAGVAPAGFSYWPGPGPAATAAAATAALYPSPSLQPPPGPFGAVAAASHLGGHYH
Summary of the method: as §1

[11] = target: ETV5 (Homo sapiens, UniProt P41161 1-510); conditions: protein: recombinant; tags: N-terminal GST; dsDNA, one strand shown
Summary of the method: as §1

[12] = target: HSF1 (Homo sapiens, UniProt Q00613 1-529); conditions: protein: recombinant; tags: N-terminal GST; chain copies: 3; dsDNA, one strand shown
Summary of the method: as §1

[13] = target: T8, SPIC (Homo sapiens, UniProt Q8N5J4 1-248); conditions: protein: recombinant; tags: N-terminal GST; dsDNA, one strand shown
T8 sequence: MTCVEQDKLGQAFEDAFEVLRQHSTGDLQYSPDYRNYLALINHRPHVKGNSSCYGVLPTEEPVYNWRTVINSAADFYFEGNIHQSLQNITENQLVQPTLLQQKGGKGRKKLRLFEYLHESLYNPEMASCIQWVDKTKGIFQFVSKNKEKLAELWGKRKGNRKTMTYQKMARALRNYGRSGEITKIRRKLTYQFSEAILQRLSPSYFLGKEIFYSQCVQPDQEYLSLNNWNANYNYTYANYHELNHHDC
Summary of the method: as §1

[14] = target: ELF4 (Homo sapiens, UniProt Q99607 1-663); conditions: protein: recombinant; tags: N-terminal GST; dsDNA, one strand shown
Summary of the method: as §1

[15] = target: T9, ELK4 (Homo sapiens, UniProt P28324-2 1-405); conditions: protein: recombinant; tags: N-terminal GST; dsDNA, one strand shown
T9 sequence: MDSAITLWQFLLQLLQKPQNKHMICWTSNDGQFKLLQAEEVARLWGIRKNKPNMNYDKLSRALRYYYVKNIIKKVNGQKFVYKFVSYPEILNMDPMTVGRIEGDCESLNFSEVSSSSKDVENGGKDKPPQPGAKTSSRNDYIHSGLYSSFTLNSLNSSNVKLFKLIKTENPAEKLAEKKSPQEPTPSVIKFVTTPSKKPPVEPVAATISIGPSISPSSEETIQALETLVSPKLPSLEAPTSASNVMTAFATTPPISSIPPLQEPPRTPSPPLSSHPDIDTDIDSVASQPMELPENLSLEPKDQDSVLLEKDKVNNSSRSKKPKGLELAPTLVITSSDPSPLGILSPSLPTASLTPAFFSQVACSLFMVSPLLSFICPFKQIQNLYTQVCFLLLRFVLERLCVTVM
Summary of the method: as §1

[16] = target: T10, ETV2 (Homo sapiens, UniProt O00321 1-342); conditions: protein: recombinant; tags: N-terminal GST; dsDNA, one strand shown
T10 sequence: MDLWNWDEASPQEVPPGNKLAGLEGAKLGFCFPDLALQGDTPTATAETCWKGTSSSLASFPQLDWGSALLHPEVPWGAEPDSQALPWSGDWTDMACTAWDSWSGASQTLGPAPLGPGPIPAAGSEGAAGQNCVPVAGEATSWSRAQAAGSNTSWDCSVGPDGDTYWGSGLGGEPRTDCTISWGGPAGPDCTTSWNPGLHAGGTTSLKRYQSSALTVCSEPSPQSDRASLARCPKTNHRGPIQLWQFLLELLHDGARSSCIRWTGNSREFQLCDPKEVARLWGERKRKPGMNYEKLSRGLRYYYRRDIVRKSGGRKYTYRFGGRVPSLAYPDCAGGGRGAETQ
Summary of the method: as §1

[17] = target: T11, ELF3 (Homo sapiens, UniProt P78545 1-371); conditions: protein: recombinant; tags: N-terminal GST; dsDNA, one strand shown
T11 sequence: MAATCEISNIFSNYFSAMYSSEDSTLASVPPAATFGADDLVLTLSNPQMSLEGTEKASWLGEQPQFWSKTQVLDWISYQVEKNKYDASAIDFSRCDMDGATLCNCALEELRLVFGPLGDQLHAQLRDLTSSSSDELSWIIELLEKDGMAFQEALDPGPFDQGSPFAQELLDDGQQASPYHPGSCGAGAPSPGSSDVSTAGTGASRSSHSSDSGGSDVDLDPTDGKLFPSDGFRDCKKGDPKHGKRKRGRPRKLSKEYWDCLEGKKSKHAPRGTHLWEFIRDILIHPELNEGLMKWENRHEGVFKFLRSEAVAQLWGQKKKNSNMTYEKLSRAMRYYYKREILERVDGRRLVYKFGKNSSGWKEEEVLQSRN
Summary of the method: as §1

[18] = target: CRX (Homo sapiens, UniProt O43186 1-299); conditions: protein: recombinant; tags: N-terminal GST; dsDNA, one strand shown
Summary of the method: as §1

[19] = target: ETV1 (Homo sapiens, UniProt P50549 1-477); conditions: protein: recombinant; tags: N-terminal GST; dsDNA, one strand shown
Summary of the method: as §1

ETV5, sequence (P41161 whole entry): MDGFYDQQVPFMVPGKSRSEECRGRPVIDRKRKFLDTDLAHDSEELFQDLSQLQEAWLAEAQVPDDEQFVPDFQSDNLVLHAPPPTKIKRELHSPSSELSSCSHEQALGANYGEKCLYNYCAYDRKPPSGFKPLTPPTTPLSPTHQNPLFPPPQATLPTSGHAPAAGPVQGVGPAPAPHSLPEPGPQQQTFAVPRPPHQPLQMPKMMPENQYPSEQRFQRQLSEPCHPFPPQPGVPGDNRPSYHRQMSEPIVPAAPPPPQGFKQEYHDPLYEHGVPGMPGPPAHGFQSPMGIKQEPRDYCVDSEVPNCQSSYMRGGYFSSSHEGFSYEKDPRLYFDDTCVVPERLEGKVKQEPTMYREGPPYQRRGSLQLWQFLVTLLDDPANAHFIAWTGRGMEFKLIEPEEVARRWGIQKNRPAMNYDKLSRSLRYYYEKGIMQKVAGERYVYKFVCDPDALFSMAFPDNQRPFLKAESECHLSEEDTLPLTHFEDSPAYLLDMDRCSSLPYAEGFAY
HSF1, sequence (Q00613 whole entry): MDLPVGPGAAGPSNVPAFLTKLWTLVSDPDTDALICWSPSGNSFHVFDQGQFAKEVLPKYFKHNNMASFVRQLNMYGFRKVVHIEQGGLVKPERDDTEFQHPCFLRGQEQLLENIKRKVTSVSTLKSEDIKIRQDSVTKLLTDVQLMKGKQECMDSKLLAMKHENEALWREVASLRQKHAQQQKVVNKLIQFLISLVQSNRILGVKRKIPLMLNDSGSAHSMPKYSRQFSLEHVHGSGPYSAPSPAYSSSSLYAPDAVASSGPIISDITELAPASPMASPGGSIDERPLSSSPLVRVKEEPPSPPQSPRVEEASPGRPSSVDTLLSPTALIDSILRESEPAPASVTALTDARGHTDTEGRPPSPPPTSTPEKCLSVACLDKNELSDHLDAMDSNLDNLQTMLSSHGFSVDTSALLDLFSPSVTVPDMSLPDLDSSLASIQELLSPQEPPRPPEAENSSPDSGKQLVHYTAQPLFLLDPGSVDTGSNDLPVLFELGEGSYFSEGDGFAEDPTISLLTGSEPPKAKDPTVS
ETV1, sequence (P50549 whole entry): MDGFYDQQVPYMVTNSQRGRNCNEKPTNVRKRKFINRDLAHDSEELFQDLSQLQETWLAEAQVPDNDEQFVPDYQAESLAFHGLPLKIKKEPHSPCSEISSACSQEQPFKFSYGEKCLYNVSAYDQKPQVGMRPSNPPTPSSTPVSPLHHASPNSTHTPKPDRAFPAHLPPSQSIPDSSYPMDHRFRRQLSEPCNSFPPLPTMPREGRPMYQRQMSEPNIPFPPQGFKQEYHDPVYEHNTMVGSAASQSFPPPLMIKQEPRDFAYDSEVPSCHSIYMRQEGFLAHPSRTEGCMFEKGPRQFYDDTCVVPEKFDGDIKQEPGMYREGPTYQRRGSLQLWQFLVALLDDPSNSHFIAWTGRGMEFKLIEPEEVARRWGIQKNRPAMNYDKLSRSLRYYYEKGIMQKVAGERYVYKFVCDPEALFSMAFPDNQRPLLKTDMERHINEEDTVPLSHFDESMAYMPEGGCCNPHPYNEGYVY
ELF1, sequence (P32519 whole entry): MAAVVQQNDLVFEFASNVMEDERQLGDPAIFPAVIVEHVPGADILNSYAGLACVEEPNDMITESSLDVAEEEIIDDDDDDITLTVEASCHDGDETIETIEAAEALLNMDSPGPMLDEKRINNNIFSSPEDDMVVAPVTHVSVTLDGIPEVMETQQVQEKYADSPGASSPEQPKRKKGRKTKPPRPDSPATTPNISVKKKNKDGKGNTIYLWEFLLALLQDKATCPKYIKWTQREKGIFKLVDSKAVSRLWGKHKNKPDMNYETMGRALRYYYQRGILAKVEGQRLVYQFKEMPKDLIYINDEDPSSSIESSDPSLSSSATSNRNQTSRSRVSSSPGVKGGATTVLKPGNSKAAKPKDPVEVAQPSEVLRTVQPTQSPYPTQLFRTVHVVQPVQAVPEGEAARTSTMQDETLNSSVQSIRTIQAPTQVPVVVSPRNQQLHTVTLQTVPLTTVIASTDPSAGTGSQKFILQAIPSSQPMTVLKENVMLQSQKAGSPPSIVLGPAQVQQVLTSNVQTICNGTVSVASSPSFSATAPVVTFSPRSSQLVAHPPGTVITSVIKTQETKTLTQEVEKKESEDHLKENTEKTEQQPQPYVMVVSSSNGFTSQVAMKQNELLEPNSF
CRX, sequence (O43186 whole entry): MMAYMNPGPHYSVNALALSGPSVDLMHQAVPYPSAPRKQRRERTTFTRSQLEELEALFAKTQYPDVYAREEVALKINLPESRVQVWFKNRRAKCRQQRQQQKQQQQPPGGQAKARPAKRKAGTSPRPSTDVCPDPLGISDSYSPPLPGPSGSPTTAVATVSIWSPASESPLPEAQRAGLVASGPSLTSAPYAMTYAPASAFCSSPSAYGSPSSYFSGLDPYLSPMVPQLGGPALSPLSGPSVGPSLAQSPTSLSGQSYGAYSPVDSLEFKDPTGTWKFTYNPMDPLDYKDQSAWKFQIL
SPIB, sequence (Q01892 whole entry): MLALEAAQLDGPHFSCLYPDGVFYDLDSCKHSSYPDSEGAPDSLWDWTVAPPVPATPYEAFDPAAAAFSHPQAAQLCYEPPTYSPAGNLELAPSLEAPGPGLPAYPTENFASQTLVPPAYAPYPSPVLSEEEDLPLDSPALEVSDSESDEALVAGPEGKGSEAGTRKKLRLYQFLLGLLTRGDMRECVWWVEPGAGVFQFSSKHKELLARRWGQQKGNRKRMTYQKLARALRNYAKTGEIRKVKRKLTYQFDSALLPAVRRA
ELF4, sequence (Q99607 whole entry): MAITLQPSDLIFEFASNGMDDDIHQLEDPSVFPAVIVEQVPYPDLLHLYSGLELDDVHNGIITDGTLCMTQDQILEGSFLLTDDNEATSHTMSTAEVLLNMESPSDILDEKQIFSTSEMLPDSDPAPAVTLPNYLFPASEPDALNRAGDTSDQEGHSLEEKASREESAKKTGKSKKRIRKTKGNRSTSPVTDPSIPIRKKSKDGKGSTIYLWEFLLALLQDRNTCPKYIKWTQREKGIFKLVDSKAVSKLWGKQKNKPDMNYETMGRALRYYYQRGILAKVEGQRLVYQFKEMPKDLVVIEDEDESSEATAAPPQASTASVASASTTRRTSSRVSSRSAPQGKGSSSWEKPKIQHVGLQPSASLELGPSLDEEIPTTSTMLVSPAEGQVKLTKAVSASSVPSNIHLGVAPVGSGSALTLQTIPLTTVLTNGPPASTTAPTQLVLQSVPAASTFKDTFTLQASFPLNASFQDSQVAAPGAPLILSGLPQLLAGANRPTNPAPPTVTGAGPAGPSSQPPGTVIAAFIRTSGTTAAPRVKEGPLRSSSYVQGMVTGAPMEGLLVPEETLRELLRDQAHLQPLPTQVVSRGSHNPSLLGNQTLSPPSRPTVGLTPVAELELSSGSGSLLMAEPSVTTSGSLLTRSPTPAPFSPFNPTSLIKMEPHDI

AAACTA
binding signal [1]: 1.17 fold enrichment (6-mer frequency, TF over GST control) | binding signal [2]: 1.23 fold enrichment (6-mer frequency, TF over GST control) | binding signal [3]: 1.23 fold enrichment (6-mer frequency, TF over GST control) | binding signal [4]: 1.23 fold enrichment (6-mer frequency, TF over GST control) | binding signal [5]: 1.27 fold enrichment (6-mer frequency, TF over GST control) | binding signal [6]: 1.32 fold enrichment (6-mer frequency, TF over GST control) | binding signal [7]: 1.22 fold enrichment (6-mer frequency, TF over GST control) | binding signal [8]: 1.22 fold enrichment (6-mer frequency, TF over GST control) | binding signal [9]: 1.34 fold enrichment (6-mer frequency, TF over GST control) | binding signal [10]: 1.29 fold enrichment (6-mer frequency, TF over GST control) | binding signal [11]: 1.3 fold enrichment (6-mer frequency, TF over GST control) | binding signal [12]: 1.31 fold enrichment (6-mer frequency, TF over GST control) | binding signal [13]: 1.18 fold enrichment (6-mer frequency, TF over GST control) | binding signal [14]: 1.33 fold enrichment (6-mer frequency, TF over GST control) | binding signal [15]: 1.22 fold enrichment (6-mer frequency, TF over GST control) | binding signal [16]: 1.29 fold enrichment (6-mer frequency, TF over GST control) | binding signal [17]: 1.09 fold enrichment (6-mer frequency, TF over GST control) | binding signal [18]: 1.35 fold enrichment (6-mer frequency, TF over GST control) | binding signal [19]: 1.36 fold enrichment (6-mer frequency, TF over GST control)
